The supplement of paper PMC12645437, “Orthogonal IMiD-Degron Pairs Induce Selective Protein Degradation in Cells” (ACS Chemical Biology, 2025)
Whole data set: some 8,300 sequences, median “log2 fold change of degron read counts, EGFP-low vs EGFP+ sorted cells (limma voom), compound-induced degradation” near -1.1, cut for the highest 2% near 3.2. The full list was thinned out, with the highest values kept by preference.

T1: CRBN, Q96SW2
T1 chain: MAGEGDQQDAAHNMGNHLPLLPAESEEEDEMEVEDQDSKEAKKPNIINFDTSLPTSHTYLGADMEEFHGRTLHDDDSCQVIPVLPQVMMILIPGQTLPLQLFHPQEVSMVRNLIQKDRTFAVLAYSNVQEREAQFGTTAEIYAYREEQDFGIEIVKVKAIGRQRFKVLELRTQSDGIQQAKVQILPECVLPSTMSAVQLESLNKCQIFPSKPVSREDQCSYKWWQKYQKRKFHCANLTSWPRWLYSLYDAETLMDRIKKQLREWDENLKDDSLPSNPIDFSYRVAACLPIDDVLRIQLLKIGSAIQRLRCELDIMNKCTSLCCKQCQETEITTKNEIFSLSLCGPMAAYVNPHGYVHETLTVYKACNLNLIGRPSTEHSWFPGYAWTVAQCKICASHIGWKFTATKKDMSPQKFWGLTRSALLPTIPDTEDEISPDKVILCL

B1: 46F_47R_49P_50Q_52G_53A_54R_55F_67L_, Q9UKT9 (peptide)
chain: FRCPQCGARFTQKGNLLRHIKL
B2: 46F_47L_49P_50Q_52G_53A_54K_55F_67L_, Q9UKT9 (peptide)
chain: FLCPQCGAKFTQKGNLLRHIKL
B3: 46F_47K_49E_50V_52G_53A_54Q_55F_67L_, Q9UKT9 (peptide)
chain: FKCEVCGAQFTQKGNLLRHIKL
B4: 46F_47F_49E_50I_52G_53R_54A_55F_67L_, Q9UKT9 (peptide)
chain: FFCEICGRAFTQKGNLLRHIKL
B5: 46F_47K_49E_50I_52G_53H_54P_55F_67L_, Q9UKT9 (peptide)
chain: FKCEICGHPFTQKGNLLRHIKL
B6: 46F_47K_49P_50I_52G_53R_54F_55F_67L_, Q9UKT9 (peptide)
chain: FKCPICGRFFTQKGNLLRHIKL
B7: 46F_47R_49D_50I_52G_53A_54N_55F_67L_, Q9UKT9 (peptide)
chain: FRCDICGANFTQKGNLLRHIKL
B8: 46F_47D_49N_50V_52G_53A_54Y_55F_67L_, Q9UKT9 (peptide)
chain: FDCNVCGAYFTQKGNLLRHIKL
B9: 46F_47I_49S_50V_52G_53H_54E_55F_67L_, Q9UKT9 (peptide)
chain: FICSVCGHEFTQKGNLLRHIKL
B10: 46F_47Q_49P_50V_52G_53A_54Q_55F_67L_, Q9UKT9 (peptide)
chain: FQCPVCGAQFTQKGNLLRHIKL
B11: 46F_47H_49P_50V_52G_53A_54Q_55F_67L_, Q9UKT9 (peptide)
chain: FHCPVCGAQFTQKGNLLRHIKL
B12: 46F_47I_49P_50V_52G_53A_54Q_55F_67L_, Q9UKT9 (peptide)
chain: FICPVCGAQFTQKGNLLRHIKL
B13: 46F_47D_49P_50V_52G_53A_54Q_55F_67L_, Q9UKT9 (peptide)
chain: FDCPVCGAQFTQKGNLLRHIKL
B14: 46F_47G_49P_50V_52G_53A_54Q_55F_67L_, Q9UKT9 (peptide)
chain: FGCPVCGAQFTQKGNLLRHIKL
B15: 46F_47N_49P_50V_52G_53A_54Q_55F_67L_, Q9UKT9 (peptide)
chain: FNCPVCGAQFTQKGNLLRHIKL
B16: 46F_47L_49D_50V_52G_53A_54L_55F_67L_, Q9UKT9 (peptide)
chain: FLCDVCGALFTQKGNLLRHIKL
B17: 46F_47N_49P_50V_52G_53A_54V_55F_67L_, Q9UKT9 (peptide)
chain: FNCPVCGAVFTQKGNLLRHIKL

Target: T1, CRBN, Q96SW2
Assay: log2 fold change of degron read counts, EGFP-low vs EGFP+ sorted cells (limma voom), compound-induced degradation; higher = more compound-induced degradation of the degron-EGFP fusion; degrons are variants of IKZF1/3 zinc finger 2; compound dose not given here
Conditions: Jurkat, 18 h
[1] = compound: compound 19 (5-tert-butyl-thalidomide)
[2] = compound: compound 22 (5-morpholino-thalidomide)
[3] = compound: compound 33 (diphenyl IMiD analogue)
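Also: pooled lentiviral library of zinc finger degron-EGFP fusions in mCherry-positive Jurkat cells, FACS-sorted after compound exposure, with degron abundance counted by next-generation sequencing.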

Sequence | log2 fold change of degron read counts [1] | log2 fold change of degron read counts [2] | log2 fold change of degron read counts [3] | log2 fold change of degron read counts (compound: thalidomide)
B1 | -2.3 | -2.09 | -1.12 | -1.27
B2 | -2.44 | -2.82 | -1.39 | -0.831
B3 | -0.0625 | -2.24 | -2.07 | -0.411
B4 | 0.601 | -0.248 | 0.402 | -1.11
B5 | -2.59 | -2.5 | -2.61 | -0.946
B6 | -1.81 | -1.89 | -2.21 | -1.32
B7 | -1.48 | -1.55 | 0.418 | -0.326
B8 | -1.56 | -2.08 | -0.374 | -0.686
B9 | -3.46 | -3.92 | -3.21 | -3.41
B10 | 0.712 | 2.48 | 2.51 | 3.59
B11 | 1.78 | 2.55 | 2.19 | 1.13
B12 | -0.745 | 2.74 | 2.89 | 2.73
B13 | 1.44 | 0.833 | 1.04 | 2.23
B14 | 3.8 | 2.65 | 1.73 | 1.07
B15 | 2.01 | 1.68 | 0.869 | 0.953
B16 | -2.27 | -2.28 | -1.03 | -1.23
B17 | 0.592 | 0.118 | 0.729 | 0.198
